# Source: ChEMBL document CHEMBL4513216, “Probing the Open Global Health Chemical Diversity Library for Multistage-Active Starting Points for Next-Generation Antimalarials” (ACS Infect Dis, 2020)
# Out of some 69,000 compounds screened, about 8,600 (12%) showed an effect of 50% or more. The list comes from a sample in which strong results are over-represented; it also holds similar structures and randomly drawn compounds.
# Tested on: Plasmodium berghei
# Assay: Screen against P. berghei liver stage (PbLuc), transformed with Luciferase, at 10uM
# Assay type: functional, HepG2
# Details: tested at 10 uM
row,Structure (SMILES),INHIBITION
1,O=C(CN1CCCC1COc1ccccc1)NCc1ccccn1 (configuration not stated),38.2%
2,Cc1ccc(OCCN2CCN(Cc3cnn(CCO)c3)CC2)cc1,22.25%
3,Cc1cccc(C(=O)N2CC[C@]3(C[C@H](OCc4ccccn4)CO3)C2)c1,71.9%
4,Cc1nc(C)n(CC2CCCCN2CCOc2cccc(C#N)c2)n1 (configuration not stated),21.5%
5,O=C(O)CCn1ccc2c(nnc3c(-c4ccc(F)cc4)cnn32)c1=O,63.6%
6,COCCN1CCC(C(=O)N(C)Cc2cccc(Cl)c2)C1 (configuration not stated),13.9%
7,COCC(=O)NC(C)Cc1cccc(Br)c1 (configuration not stated),14.7%
8,CC(C)Oc1ncccc1CNC(=O)c1cnccn1,7.12%
9,CC(C)c1nc(C2CCCN2CCCc2nc3ccccc3o2)no1 (configuration not stated),26.3%
10,Cn1ccc(C(=O)NCCOc2ccc3c(c2)OCO3)cc1=O,-3.54%
11,COc1cccc(CNC(=O)CCNS(=O)(=O)c2ccc(C)cc2)c1,-31.3%
12,c1cnc(NC2COC3(CCN(Cc4cc[nH]n4)CC3)C2)nc1 (configuration not stated),26.3%
13,Cc1cc(C)n(CC2CCCN2C(=O)Cc2c(C)nc(C)[nH]c2=O)n1 (configuration not stated),2.3%
14,CN(CC(F)(F)F)C(=O)CNC(=O)N1CCC(N2CCCC2)C1 (configuration not stated),30.9%
15,c1cc(CN2CCOCC3(CCN(C4CCOCC4)C3)C2)ccn1 (configuration not stated),52.2%
16,Cc1nn(C)c2ncnc(NCc3nncn3C3CCCCC3)c12,-58.1%
17,COCC1CC2(CCN(Cc3nc(C)cs3)CC2)CO1 (configuration not stated),14.9%
18,CN(C)CCN(C)c1ccc(-c2nc(COc3ccccc3)no2)cn1,41.3%
19,CC(C)n1ccnc1CN1CCCN(C(=O)CN(C)C2CC2)CC1,40%
20,Cc1nc2c(c(NCCCN3CCOCC3)n1)CCN(C)C2,59.7%
21,O=C(NCCCN1CCOCC1)c1ccc(-n2ccc3ccccc32)s1,29.3%
22,O=C([C@H]1CN(Cc2ccoc2)C[C@H]2OCC[C@@H]12)N1CCCCO1,39.4%

row,Structure (SMILES),INHIBITION
1,O=C(Cn1nc(C(F)(F)F)c(Cl)c1C1CC1)NN1CCOCC1,-3.11%
2,COc1ccc2c(C(=O)N(C)C)cc(-c3cnc(N)nc3)nc2c1,15.7%
3,CCn1ccc(NC(=O)CN2C(=O)C(C)(C)c3ccccc32)n1,23.1%
4,CN1CCC(c2n[nH]c(=O)n2CC2CCCCC2)CC1,40.6%
5,COc1cccc(-c2noc(-c3ccc(NCCCN)nc3)n2)c1OC,46.7%
6,Cc1cc2n(n1)CC(CNCc1ccc(OCC3CC3)nc1)CN2 (configuration not stated),60.7%
7,CN1CC2(CCN(CCCOCc3ccccc3)CC2)OC1=O,42.8%
8,Cc1ccc(CN2CCCC3(COCCN(Cc4c[nH]nn4)C3)C2)o1 (configuration not stated),30.5%
9,CN(C(=O)Nc1ccncc1)C1CCN(c2ccc(Cl)cc2)CC1,83.1%
10,O=C(O)c1ncccc1N1CCCCC1,6.83%
11,Cc1cccc(NC2CCN(C(=O)Nc3ccccn3)CC2)n1,28.8%
12,COc1ncccc1C(=O)N1CC(c2nc(-c3ccccn3)no2)C1,33.5%
13,CCc1nccn1C1CCCN(C(=O)c2csc(NC(C)=O)n2)C1 (configuration not stated),20.1%
14,CC(Cn1ccnc1)NC(=O)NCc1cccnc1OC1CCCC1 (configuration not stated),17.4%
15,Cc1nc2ccccc2nc1CN1CCOC(Cn2cccn2)C1 (configuration not stated),26.5%
16,CCn1ncnc1C1CC(=O)NCc2nc(N3CCCC3)sc21 (configuration not stated),-32.5%
17,COc1ccc2nc(CCNC(=O)c3cc(CC(C)C)no3)[nH]c2c1,55.5%
18,CS(=O)(=O)N1CC2(CCN(C3CCCCC3)CC2)Cc2ccccc21,32.5%
19,COCc1cncc2c1CCN(Cc1cnn(C)c1)C2,-26.2%
20,CC(C)NC(=O)N1CCN(S(C)(=O)=O)CC2(CNC(=O)C2)C1 (configuration not stated),-3.52%
21,O=C(NCCOc1ccc(C(F)(F)F)cn1)c1ccoc1,57.5%
22,COc1cc(CN(C)[C@@H]2COC[C@H]2c2ccc(F)cc2)cc(OC)c1,10.635%

row,Structure (SMILES),INHIBITION
1,NC(=O)CN1CCN(C(=O)c2cc(Cl)cc3cccnc23)CC1,13.4%
2,CN(C)C[C@H]1OC[C@@H]2CCN(C(=O)Cc3cccs3)C[C@@H]21,13.7%
3,CC(C)N1CCc2[nH]nc(C(=O)N3CCOCC3)c2C1,-1.12%
4,CN(Cc1cnn(C)c1)C(=O)c1ccc(=O)n(Cc2ccccc2)n1,0.164%
5,CC(=O)Nc1nc(C2CCN(CC(N)=O)CC2)cs1,63.7%
6,Cc1nc(-c2ccc(F)cc2)cc(C2CCNCC2)n1,54.5%
7,CCN1CC(C(=O)NCc2ccc3c(c2)nc(C)n3C)CCC1=O (configuration not stated),11.9%
8,CC(CNC(=O)N1CCSCC1)Cc1cccs1 (configuration not stated),-18.2%
9,NC(=O)C1CCCN1Cc1cccc(NC(=O)c2ccsc2)c1 (configuration not stated),-18.4%
10,CC1CN(C)CCN1C(=O)c1cccn1Cc1cccnc1 (configuration not stated),17.9%
11,CC(=O)NCCNC(=O)CN1CCCC1c1c(C)nn(C)c1C (configuration not stated),60.2%
12,O=C(c1cc(-c2cccs2)cs1)N1CCOCC1,-132%
13,C=C(C)CN(CC)C(=O)Nc1ccccc1CN(C)C(C)=O,28.7%
14,CC(C)OC(=O)N1CCCC(c2nccn2Cc2ccncc2)C1 (configuration not stated),50.3%
15,CN1CCCN(c2ccc(F)cc2CNC(=O)c2ccsc2)CC1,79.7%
16,Cc1cccc(NC(=O)N2CCN(Cc3noc(C4CC4)n3)CC2)c1,46.2%
17,CC1=NN(c2ccc(C(=O)OCCNC(=O)c3ccncc3)cc2)CC1,-17.8%
18,CCC(C)NC(=O)CS(=O)(=O)Cc1nc(-c2cccs2)no1 (configuration not stated),46.4%
19,CC1CN(Cc2cccc(CN)c2)CCO1 (configuration not stated),59.1%
20,CN(c1nccc(-c2cnc3sccn3c2=O)n1)C1CCCCC1,18.9%
21,CCN1CCC(CC(=O)NCCc2nc(O)cc(O)n2)CC1,-16.3%
22,Cc1cc(F)ccc1N1CCCC(NC(=O)CCCn2ccnc2)C1 (configuration not stated),70.1%

row,Structure (SMILES),INHIBITION
1,Cc1ccccc1N1CCCN(C(=O)c2cn(C)c3ccccc23)CC1,-2.13%
2,CC(=O)N1CCC2(CCN(Cc3ccccn3)C2=O)C1 (configuration not stated),-20.1%
3,Cn1cc(CN2CC[C@H](O)[C@@H]2Cc2ccccc2)cn1,17.1%
4,CC(=O)N[C@@H]1CN(Cc2oc3ccccc3c2C)C[C@H]1c1ccc(C)o1,37.7%
5,Cc1ccc(N2CCN(Cc3ccccc3)C3(CCNCC3)C2=O)cn1,8.31%
6,COc1cccc(CN2CCN(c3ccc4nncn4n3)C(C)C2)c1 (configuration not stated),83%
7,CCC(C)NC(=O)Nc1ccc(CN2CCOC2=O)cc1 (configuration not stated),29%
8,CN(C)C(=O)CCC[S+]([O-])Cc1ccc(Cl)c(Cl)c1 (configuration not stated),57.3%
9,CC(=O)c1ccc(N2CCN(C(=O)c3cnn4c3OCCC4)CC2)cc1,16%
10,CN(C)C(=O)c1cc(S(=O)(=O)N2CCCC2Cn2ccnc2)cn1C (configuration not stated),61.5%
11,COCC1CCCN(c2cncc(OCc3ccccc3)n2)C1 (configuration not stated),26.5%
12,O=C(Cn1nc(-c2ccc(F)cc2)oc1=O)NCCc1ccccc1,27.6%
13,COc1ccc2cc(CN(C)CCc3cn[nH]c3)c(=O)[nH]c2c1,36.5%
14,COC(=O)CC1CN(Cc2c(Cl)ccc3cccnc23)CCO1 (configuration not stated),-14.2%
15,COc1cc(CNC(C)c2nnc3n2CCC3)cc(OC)c1 (configuration not stated),37.8%
16,COCCN1CCO[C@@H]2CN(C(=O)Cc3ccccc3)CC[C@@H]2C1,18.5%
17,CCc1nc(CC2CN(c3ncnc4nc(C)cc(C)c34)CCO2)no1 (configuration not stated),22%
18,CS(=O)(=O)NCCN1CCCC1c1noc(C2CC2)n1 (configuration not stated),0.914%
19,O=C(OCc1cc(=O)n2cc(Br)ccc2n1)c1ccc2c(c1)OCO2,19.8%
20,CCCc1nnsc1C(=O)N1CCN(CC(O)C2CC2)CC1 (configuration not stated),37.4%
21,CSCCN1CCC(NC(=O)OC(C)(C)C)CC1,-19.7%
22,c1ccc(Cc2cccc(C3CCCN3C3CCOCC3)n2)cc1 (configuration not stated),32.921%

row,Structure (SMILES),INHIBITION
1,Cc1c(C)n(Cc2ccccn2)c2nc3c(c(N)c12)CCCC3,58.4%
2,c1ccc(-c2cc(CN3C[C@H]4CC[C@H]3C4)on2)cc1,-0.27%
3,O=C1NCCCC12CCN(Cc1ccc(SC3CCCCC3)o1)C2 (configuration not stated),72.3%
4,Cn1cc(C(=O)N2CCN(Cc3cscn3)CC2)ccc1=O,-8.22%
5,Cc1nc(CN2CC3(CCN(c4cnccn4)C3)CC2=O)cs1 (configuration not stated),35.8%
6,Cc1ccc(CN2CCC3(CCC(C(=O)N(C)C)O3)CC2)o1 (configuration not stated),-7.28%
7,COc1cccc2c(=O)n(Cc3ccnc(C)c3)cnc12,17.5%
8,CCc1cnc(N2C[C@@H]3[C@@H](C(=O)N(C)C)CCS(=O)(=O)[C@@H]3C2)nc1,36.7%
9,COc1ccnc(N2C[C@H]3CC[C@@H](C2)N(CC2CCC2)C3=O)n1,32.1%
10,COc1ccc(CN(C)CC(O)COCc2ccccc2Cl)c(OC)c1 (configuration not stated),48.2%
11,CCn1nccc1CN(C)C(=O)Cn1cc2c(n1)c(C)nn2CC,35%
12,O=C(Cc1cccc(O)c1)NCCCNC(=O)c1cccc(F)c1,8.64%
13,CS(=O)(=O)N[C@@H]1CCN(Cc2ccncc2)[C@H]1Cc1cccnc1,4.27%
14,Cc1nn(C)c(C)c1CN(C)c1nc(C2CCCC2)nc2c1cnn2C,42.6%
15,CC(CC(=O)Nc1ncn(CC(=O)N2CCCCCC2)n1)C1CC1 (configuration not stated),-28.8%
16,Cn1cc(C(=O)Nc2ccc3c(c2)CN(C(=O)C2CC2)CC3)nn1,-7.25%
17,CCc1ccc(CN(C/C=C/c2ccccc2)CCOC)nc1,52.9%
18,CCn1ccnc1CN1CCC(CNC(=O)c2ccc(C)nc2)C1 (configuration not stated),26.8%
19,Cc1cccc(N2CCN(C(=O)NC(C)c3nncn3C)CC2)c1 (configuration not stated),-38.2%
